From PubChem BioAssay AID430 (Sanford-Burnham Center for Chemical Genomics, 2006)
Out of some 63,000 compounds screened, about 1,100 (1.7%) were called active. The sample holds actives, similar compounds and a random draw of the others, so the mix is not that of the screen. Potency and affinity values are given separately. Values without a mark were called inactive. Cut-off read from the data, not from the text of the source: active = cytotoxicity above about 50%; inactive = the rest.

experiment: HPDE-C7 pancreatic duct cell viability loss – fluorescence, HTS (AID 430); settings: HPDE-C7 pancreatic duct cells viability, at 10 µM, active compounds read high;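 note: cells exposed to compound for 48 hours before viability readout; 0% = vehicle and 100% = reference cytotoxic drug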

Row | SMILES | cytotoxicity
1 | O=S(=O)(c1ccc(Oc2ccc(S(=O)(=O)N3CCOCC3)cc2)cc1)N1CCOCC1 | -11.9%
2 | CCOC(=O)c1ccc2c(c1)nc(SCc1cn3ccsc3n1)n2CC | 19.7%
3 | O=C1c2ccccc2C(=O)N1CC#CCN1CCN(C2CCCCC2)CC1 | 2.6%
4 | Cc1c(NC(=O)Nc2ccc(Cl)c(Cl)c2)c(=O)n(-c2ccccc2)n1C | 65.8% (active)
5 | COc1ccc2[nH]c(=O)c(CN(Cc3nnnn3Cc3ccco3)C3CCCCC3)cc2c1 | 24.6%
6 | CCCCCn1c(SCCN2CCOCC2)nc2c1c(=O)[nH]c(=O)n2C | 5.5%
7 | O=C(C1=C(O)C(=O)N(c2ncccn2)C1c1ccc(Cl)c(Cl)c1)c1ccco1 (stereo not given) | 7.8%
8 | COc1ccccc1-c1nnc2n1N=C(c1ccc(O)c(O)c1)CS2 | 60.1% (active)
9 | COC(=O)c1cc2ccsc2n1Cc1nc(-c2ccc(OC)cc2)oc1C | -7%
10 | CC(=O)Nc1ccc(NC(=O)c2c(C)nc3ccccn23)cc1 | 6.8%
11 | CCOC(=O)N1CCN(C(=O)CSc2nnc(Cn3c(=O)sc4ccccc43)n2C)CC1 | -4.9%
12 | Cn1c(-c2ccc3c(c2)OCO3)cnc1NCc1cccc(Cl)c1 | 71.3% (active)
13 | Cc1cccc(C#N)c1NC1=CC(=O)CC(C)(C)C1 | -3.4%
14 | O=C(CSc1nnc(Cc2cc(=O)[nH]c(=O)[nH]2)n1-c1ccccc1)N1CCCC1 | -9.2%
15 | CC(=Nc1ccccc1)Nc1ccccc1 | -13.5%
16 | COc1ccc(S(=O)(=O)n2nc(-c3cc(OC)c(OC)c(OC)c3)cc2N)cc1OC | -3.7%
17 | O=C(CN1CCN(c2ccccn2)CC1)Nc1ccc(OCc2ccccc2)cc1 | 3.7%
18 | CSc1nc(=NC(C)=O)ss1 | -2%
19 | Cc1cccc(N=c2oc3cc(O)ccc3cc2C(N)=O)c1 | 59.6% (active)
20 | Cc1cc(N2CCOCC2)n2nc(-c3cccc(F)c3)cc2n1 | -16.6%
21 | COC(=O)c1nc2n(n1)C(c1ccc(OC)c(OC)c1OC)C1=C(CCCC1=O)N2 (stereo not given) | 2.9%
22 | CCOC(=O)c1ccc(N2CC(O)=C(c3nc4ccccc4c(=O)[nH]3)C2=N)cc1 | 38.3%
23 | Cc1cc(C(=O)OCC(=O)N2CCN(c3ccccc3)CC2)c2ccccc2n1 | -8.3%
24 | COc1ccc(CCN(Cc2nc3ccccc3c(=O)[nH]2)C(=O)c2ccco2)cc1OC | -3%

Row | SMILES | cytotoxicity
25 | C=CCn1c(SCC(=O)Nc2cccc(C(=O)OC)c2)nnc1C(C)NC(=O)c1cccs1 (stereo not given) | -5%
26 | COc1ccc(C(=O)N2CCN(c3ccc(C)cc3C)CC2)cc1OC | -9.6%
27 | O=c1[nH]c2ccccc2n1CCCOc1ccccc1 | 5%
28 | CN(C)C(=O)COn1c(SCC(=O)N(C)C)nc2ccccc2c1=O | -6.6%
29 | COc1ccc(Cl)cc1S(=O)(=O)N1CCN(C)CC1 | -4.6%
30 | O=C(Oc1c(Cl)cc(Cl)c2cccnc12)N1CCOCC1 | 3.3%
31 | O=C1c2ccccc2-c2onc3ccc(NCc4ccco4)c1c23 | 62.1% (active)
32 | Cc1ccc2[nH]c(=O)c(CN(CCN3CCOCC3)C(=O)Nc3ccc(F)cc3)cc2c1 | 1.9%
33 | Cc1nc(Sc2nnnn2C)c2c3c(sc2n1)CCC3 | 76.2% (active)
34 | COCCn1c(C)cc(C(=O)COC(=O)CCc2ccc(S(=O)(=O)N3CCOCC3)cc2)c1C | -9.3%
35 | CCn1c(=N)c(C(N)=O)cc2c(=O)n3cccc(C)c3nc21 | 3.5%
36 | CC1(C)CC(=O)C2=C(C1)NC(SCC(=O)Nc1ccccc1)=C(C#N)C2c1ccco1 (stereo not given) | -16.1%
37 | N[C@@H](Cc1ccc(O)c(I)c1)C(=O)O | -10.4%
38 | O=C(Nc1ccc(NC(=O)C2CC2)nc1)c1ccccn1 | -20.6%
39 | O=C(O)CCN1C(=O)C(=C2CCCCCC2)SC1=S | -8.4%
40 | CCOC(=O)c1[nH]c(C)c(C(=O)NCc2ccc(C)cc2)c1C | -17.6%
41 | Cc1cc(C)n(-c2c(F)c(F)c(CN3CCOCC3)c(F)c2F)n1 | -4.7%
42 | CC1Cc2ccccc2N1C(=O)c1ccc2c(c1)nnn2C (stereo not given) | -5.8%
43 | CCCCOc1ccc(C(=O)Nc2ccncc2)cc1 | 7.8%
44 | COc1ccc(OC)c(CC(NC(C)=O)C(=O)NC2CCN(c3nc(C)cc(C)c3C#N)CC2)c1 (stereo not given) | -6.9%
45 | COc1ccc(S(=O)(=O)N(CC(=O)O)c2ccc(C)cc2)cc1 | -20.8%
46 | COC(=O)CSc1nc(-c2cccs2)ccc1C#N | 29.9%
47 | CCOc1ccc(NS(=O)(=O)c2ccc(SC)cc2)cc1 | 7.2%
48 | CS(=O)(=O)c1ccc2nc(NC(=O)Oc3ccccc3)sc2c1 | 3.4%

Row | SMILES | cytotoxicity
49 | CCC(=O)Nc1cc(-c2nn(C)c(=O)c3ccccc23)ccc1N1CCCCC1 | 5.4%
50 | COc1ccc(-c2nc(-c3cccs3)c(-c3cccs3)[nH]2)cc1O | 71.6% (active)
51 | O=C(c1nn2c(C(F)(F)F)cc(-c3ccco3)nc2c1Br)N1CCCc2ccccc21 | 51.8% (active)
52 | CCN(C(C)=O)c1nnc(CSc2nc3ccccc3s2)s1 | 12.1%
53 | COc1ccc(NC(=O)c2ocnc2C)cc1OC | -32.7%
54 | CCOc1ccccc1N1CCN(Cc2cccc(OC)c2OC)CC1 | -10.5%
55 | CCOc1ccc(S(=O)(=O)Nc2cccc(Cl)c2)cc1 | 57.6% (active)
56 | O=C(Nc1ccc2snnc2c1)N1CCN(c2ccccc2)CC1 | -24.9%
57 | CCc1nnc(NC(=O)CSc2nccn2-c2cc(C)cc(C)c2)s1 | 7.6%
58 | C=CCn1c(=O)c(C(=O)Nc2ccccc2O)c(O)c2ccccc21 | -18%
59 | CCc1nc(N2CCN(C(=O)c3ccco3)CC2)c2oc3ccccc3c2n1 | 22.2%
60 | CCC(c1nnnn1Cc1ccccc1)N(Cc1ccco1)Cc1cc2cc(OC)ccc2[nH]c1=O (stereo not given) | 18%
61 | O=C(CCCCn1c(=O)c2ccccc2n(Cc2ccc(F)cc2Cl)c1=O)NCc1ccco1 | 2.9%
62 | FC(F)Oc1cccc2cccnc12 | -5.8%
63 | c1coc(-c2nnc(SCc3nc4ccccc4[nH]3)o2)c1 | 65.9% (active)
64 | O=C(Cn1nnc2ccccc2c1=O)NC1CCCc2ccccc21 (stereo not given) | -10.4%
65 | Nc1nc(CSc2ncn(-c3ccccc3)n2)cs1 | 15.3%
66 | COc1ccc(NC(=O)CSC2=C(C#N)C(c3ccco3)C3=C(CCCC3=O)N2)c(OC)c1 (stereo not given) | -2.1%
67 | Cc1nnc(SCC(=O)n2c3c(c4ccccc42)CCCC3)s1 | -1%
68 | CC1(C)Cc2ccccc2-c2nc(NCCO)n(-c3ccccc3)c(=O)c21 | -0.1%
69 | N=c1n(CCN2CCCCC2)c2ccccc2n1CC(O)c1cccc(Br)c1 (stereo not given) | 44.6%
70 | CC(=O)NC(Cc1c[nH]c2ccccc12)C(=O)N1CCc2ccccc2C1 (stereo not given) | 4.8%
71 | CC1CCc2nc(NC(=O)c3ccco3)sc2C1 (stereo not given) | -13.6%
72 | COc1ccccc1-c1nc(-c2cccc(C)c2)no1 | 9.9%

Row | SMILES | cytotoxicity
73 | COc1ccc(NC(=O)c2cc(-c3ccccc3OC)on2)cc1 | 54.3% (active)
74 | Cn1nc(-c2ccc(Cl)cc2)c2cc(C(=O)N3CCN(c4ccccn4)CC3)sc21 | -0.6%
75 | O=C1c2ccncc2C(=O)N1C1CCCCC1 | -7.2%
76 | CCc1[nH]nc2c1C(c1cccnc1)C(C#N)=C(N)O2 (stereo not given) | 4.9%
77 | O=C(O)c1cccnc1Oc1ccccc1 | -7%
78 | CCCSC1=C(C#N)C(c2ccccc2C)CC(=O)N1 (stereo not given) | 10.1%
79 | O=C(O)C1CCCCC1C(=O)Nc1ccc2c(c1)CCC2 (stereo not given) | -13.4%
80 | CCc1c(C)nc2cc(-c3ccc(OC)c(OC)c3)nn2c1N1CCCC1 | 8.9%
81 | Fc1ccccc1CSc1nnnn1-c1ccc2c(c1)OCO2 | -2%
82 | Cc1cccc(N2CCN(C(=O)Cc3c(C(=O)O)[nH]c4ccc(Cl)cc34)CC2)c1C | 76.3% (active)
83 | Cc1oc(-c2ccccc2F)nc1CS(=O)CC(=O)NCc1cccs1 (stereo not given) | -2.6%
84 | COc1ccc(CC(=O)Nc2ccc(-c3noc(-c4cc(OC)c(OC)c(OC)c4)n3)cc2)cc1 | -2.7%
85 | O=C(COc1ccc(S(=O)(=O)NC2CCCCC2)cc1Cl)NCC1CCCO1 (stereo not given) | -2.7%
86 | CC(=O)c1c(C)[nH]c(C)c1C(C)=O | -8.7%
87 | Cc1cccc(C)c1NC1=NC(C)(C)N=C(N)N1 | 10.8%
88 | Cn1c(NCc2ccccc2)nc2c1c(=O)n(Cc1ccccc1)c(=O)n2C | 5.6%
89 | CCOCCCNC(=O)C(c1ccc(OC)cc1)N(Cc1ccc2c(c1)OCO2)C(=O)CNC(C)=O (stereo not given) | -6.5%
90 | CC1(C)Cc2c(sc3c2c(=N)n(Cc2ccco2)c(=O)n3CC(=O)Nc2ccc(Cl)cc2)CO1 | 51.5% (active)
91 | O=S(=O)(Nc1nc2ccccc2nc1NCCO)c1cccc(Cl)c1 | 12.5%
92 | CC1=CC(c2ccccc2)n2nc(N3C(=O)c4ccccc4C3=O)nc2N1 (stereo not given) | -0.7%
93 | Cc1ccc(NC(=O)N2CCCC2C(=O)NCCc2ccccc2)cc1 (stereo not given) | -9.2%
94 | O=C(CCCCCN1C(=O)CCC1=O)Nc1ncn[nH]1 | -2.1%
95 | Cn1c(N)c(C(=O)COC(=O)c2ccc3c(c2)OCCO3)c(=O)n(C)c1=O | -1.5%
